Where “and” joins values, the source holds several entries; their conditions need not be identical. Equal entries are not always repeated. This is part of a sample that, as a whole, favours compounds with a hit. Of some 83,000 tested, about 20% had one in any assay.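 In brief: 96-well plates, 48 h treatment, single concentration, percent growth endpoint.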 Calls of active or inactive are those of the source. Rule for the calls: active = growth percent below 10; inactive = the rest.
tested on: TK-10 renal; assay: NCI-60 one-dose screen, 48 h (100 = growth as untreated, 0 = no growth, -100 = all killed); details: 10 µM unless noted

Compound | growth
O=C1NC(N/N=C\c2ccccc2)=N/C1=C/c1ccccc1 | -49.7% [100 µM] (active) and -77.5% [100 µM] (active)
C=C1C(=O)OC2CC(C)C3(O)CCC(=O)C3(C)CC12 (stereo not drawn) | 39.8% [100 µM] (inactive) and 21.4% [100 µM] (inactive)
COc1ccc2cc1Oc1ccc(cc1)CC1c3cc(OC)c(cc3CCN1C)Oc1c(OC)c(OC)cc3c1C(C2)N(C)CC3 (stereo not drawn) | -57.1% [75 µM] (active) and -97.5% [75 µM] (active)
CCOC(=O)COc1cc(-c2ccccc2)nc2cc(F)ccc12 | 95.9% [100 µM] (inactive) and 90.1% [100 µM] (inactive)
CO/C(N)=C(\C#N)N=Cc1ccc2ccccc2c1 | 12.8% [100 µM] (inactive) and -44.8% [100 µM] (active)
COC(=O)C(=O)C(C(=O)C(=O)Nc1ccccc1OC)c1nc2ccc([N+](=O)[O-])cc2[nH]c1=O (stereo not drawn) | 121% [100 µM] (inactive) and 68% [100 µM] (inactive)
COc1cc2c(c3c1c(=O)c1ccccc1n3C)C=C([N+](=O)[O-])C(C)(C)O2 | 31.2% [100 µM] (inactive) and -98.1% [100 µM] (active)
O=C1NC(N/N=C\C(O)C(O)C(O)C(O)CO)=N/C1=C\c1ccc(Cl)cc1 (stereo not drawn) | 47.7% [100 µM] (inactive) and -100% [100 µM] (active)
O=c1c2ccccc2nc(-c2ccccc2)n1/N=C/c1ccccc1[N+](=O)[O-] | 66.7% [100 µM] (inactive) and 0.136% [100 µM] (active)
Cc1ccc(/C=C2/N=C(N/N=C\c3ccccc3)NC2=O)cc1 | -15.5% [100 µM] (active) and 0.251% [100 µM] (active)
O=C(O)c1n[nH]nc1Cl | 98.7% [100 µM] (inactive) and 107% [100 µM] (inactive)
C=CCn1c2c(c3ccccc3c1=O)C(=O)c1ccccc1-2 | 47.5% [100 µM] (inactive) and -35.9% [100 µM] (active)
Cc1ccc(NC(=O)/C(Cc2cc(=O)oc3cc(O)ccc23)=N\NC(C)(C)C)cc1C | 103% [100 µM] (inactive) and 101% [100 µM] (inactive)
N#Cc1n[nH]n(-c2ccccc2)c1=O | 115% [100 µM] (inactive) and 107% [100 µM] (inactive)
CNc1nc2c(C)ccc3[nH]c(N(C)C)nc3c-2n1 | 60% [100 µM] (inactive) and 12.5% [100 µM] (inactive)
CN(C)c1ccc(/C=N/n2c(-c3ccccc3)nc3ccccc3c2=O)cc1 | 101% [100 µM] (inactive) and 30.4% [100 µM] (inactive)
COC(=O)C1=CO[C@@H](OC2OC(CO)C(O)C(O)C2O)[C@H]2[C@@H](C)[C@@H](O)[C@@H](O)[C@@H]12 (stereo partly drawn) | 102% [100 µM] (inactive) and 98% [100 µM] (inactive)
CC(C)CCCC(C)[C@H]1CC[C@H]2[C@@H]3CC[C@H]4C[C@@H](CCC=C(c5cc(Cl)c(O)c(C(=O)O)c5)c5cc(Cl)c(O)c(C(=O)O)c5)CC[C@]4(C)[C@H]3CC[C@]12C (stereo partly drawn) (tested in a mixture with another compound) | 179% [50 µM] (inactive) and 2.06% [50 µM] (active)
N#CC1(C#N)C2CCCCC23OC(=N)C1(C#N)C(c1ccccc1)O3 (stereo not drawn) | -29% [100 µM] (active)

Compound | growth
Cc1ccc(OCC2OC(n3cnc4nc(N)nc(Cl)c43)CC2Oc2ccc(C)cc2)cc1 (stereo not drawn) | 104% [100 µM] (inactive) and -84.6% [100 µM] (active)
COc1c(O)ccc(C2=Cc3ccc(O)cc3OC2)c1OC | 1.01% [100 µM] (active) and 9.04% [100 µM] (active)
COc1ccc2c(=O)c(-c3cc4c(cc3OC)OCO4)coc2c1 | 8.9% [100 µM] (active) and 12.1% [100 µM] (inactive)
NC(N)=Nc1ccc(CC(N)C(=O)O)cc1 (stereo not drawn) | 107% [12.5 µM] (inactive) and 111% [12.5 µM] (inactive)
NC1N=C(c2ccc(Cl)cc2)C2=C(N1)c1ccccc1CC2 (stereo not drawn) | 76.2% [100 µM] (inactive) and -97.6% [100 µM] (active)
C[C@@H]1CC[C@H]2C(C)(C)[C@H]3C[C@@]12CC[C@@]3(C)O | 87.1% [100 µM] (inactive) and 15.8% [100 µM] (inactive)
O=C(Nc1cccc(NC(=O)C(=O)C2CCC3=C(Sc4ccccc4N3)C2=O)n1)C(=O)C1CCC2=C(Sc3ccccc3N2)C1=O (stereo not drawn) | 103% [100 µM] (inactive) and 15.7% [100 µM] (inactive)
Cc1ccc(/C=N/Nc2nncc3ccccc23)s1 | 105% [100 µM] (inactive) and 21.6% [100 µM] (inactive)
Clc1ccc(C2NN=C3c4ccccc4OCC32)cc1 (stereo not drawn) | 7.98% [100 µM] (active) and 5.96% [100 µM] (active)
C=C1CC2(C)CCC(OC(=O)C3(C)OC3C)C(C)(OC(C)=O)C2CC1=C(C)C (stereo not drawn) | 89.2% [100 µM] (inactive) and 49.5% [100 µM] (inactive)
CC1CC(=O)N(N(C)C)C(C#N)(C#N)C1(C#N)C#N (stereo not drawn) | -97.2% [100 µM] (active) and -90.4% [100 µM] (active)
COc1cc(-c2nc(SC)nc3c2CCc2ccccc2-3)cc(OC)c1OC | 41.4% [100 µM] (inactive) and 11% [100 µM] (inactive)
C=C(CCC(C(=O)O)C1CCC2(C)C3=C(CCC12C)C1(C)CCC(O)C(C)(C)C1CC3)C(C)C (stereo not drawn) | -54.9% [100 µM] (active) and -100% [100 µM] (active)
O=C1c2cccnc2-c2nccc3ccnc1c23 | -100% [100 µM] (active)
CCC(c1ccc(N(C)C)cc1)C1NC(=S)NC1=O (stereo not drawn) | 47.6% [100 µM] (inactive) and 37.5% [100 µM] (inactive)
CC1=CC(=O)c2ccc(C)cc2C1=O | -100% [100 µM] (active)
COc1ccc(-c2coc3c4c(ccc3c2=O)OCO4)cc1OC | 54.4% [100 µM] (inactive) and 6.05% [100 µM] (active)
CC1CC(C(=O)OC2OC(COC3OC(CO)C(OC4OC(C)C(O)C(O)C4O)C(O)C3O)C(O)C(O)C2O)C2CCC3(C)C(=CCC4(C)C3CCC3C(C)(CO)C(O)C(O)CC34C)C2C1C (stereo not drawn) | -65.8% [100 µM] (active) and -100% [100 µM] (active)
O=C(O)COc1cc(-c2ccccc2F)nc2cc3c(cc12)OCO3 | 113% [100 µM] (inactive) and 102% [100 µM] (inactive)
